Experimental data from PubChem BioAssay (NCI).
The panel holds about 83,000 compounds, 20% with a hit somewhere; the sample as a whole holds those more often.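 Treatment: one concentration, 48 hours, 96-well format. Scoring: percent growth, with anything below 10 considered active.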 The source made the active and inactive calls.

Experiments:
Test in all cases: NCI-60 one-dose screen, 48 h (100 = growth as untreated, 0 = no growth, -100 = all killed)
Details in all cases: 10 µM unless noted
[1] = test system: SK-MEL-2 melanoma
[2] = test system: EKVX NSCLC
[3] = test system: SN12C renal
[4] = test system: TK-10 renal
[5] = test system: ACHN renal
[6] = test system: CAKI-1 renal
[7] = test system: A498 renal
[8] = test system: CCRF-CEM leukemia
[9] = test system: MOLT-4 leukemia
[10] = test system: SR leukemia
[11] = test system: RPMI-8226 leukemia
[12] = test system: OVCAR-8 ovarian
[13] = test system: OVCAR-5 ovarian
[14] = test system: OVCAR-4 ovarian
[15] = test system: SK-OV-3 ovarian
[16] = test system: IGROV1 ovarian
[17] = test system: OVCAR-3 ovarian
[18] = test system: HS 578T breast
[19] = test system: NCI/ADR-RES ovarian
[20] = test system: UO-31 renal

Measured: growth

COc1ccc(S(=O)(=O)NCCCNc2nccc(-c3c(-c4cccc(N)c4)nc4sccn34)n2)cc1
inactive: [1] 113% | [2] 96.3% | [3] 76.7% | [4] 134% | [5] 78.8% | [6] 77.5% | [7] 91.2% | [8] 78.4% | [9] 75.5% | [10] 86.4% | [11] 84% | [12] 93.5% | [13] 134% | [14] 97.1% | [15] 112% | [16] 87.1% | [17] 94.5% | [18] 93.9% | [19] 94.7%

Nc1c(C(=O)Nc2ccccc2)sc2nc3c(cc12)CN(CCc1ccccc1)CC3
inactive: [1] 105% | [2] 88.3% | [3] 89.4% | [4] 113% | [5] 95.3% | [6] 86.9% | [7] 91.3% | [8] 104% | [9] 104% | [10] 90% | [11] 92.2% | [12] 99.7% | [13] 99% | [14] 86.9% | [15] 89.8% | [16] 96.5% | [17] 109% | [18] 89.1% | [19] 87.3%

COc1cc2cc(COc3nccc(-c4ccc(Cl)cc4)n3)c(=O)[nH]c2cc1OC
inactive: [1] 96.7% | [2] 91% | [3] 69.3% | [4] 100% | [5] 102% | [6] 86.5% | [7] 76.6% | [9] 42.1% | [12] 81.3% | [13] 96.7% | [14] 82.5% | [15] 89.9% | [16] 79.6% | [17] 90.4% | [18] 67.3% | [19] 84.2%
active: [8] -20.5% | [11] -28.4%

CNc1cc2nc3cc(NC)c(C)cc3cc2cc1C
active: [2] -0.852% | [6] 7.63% | [9] 1.13% | [10] -27.6% | [11] 3.16% | [12] 2.25% | [17] 3.6%
inactive: [1] 48.5% | [3] 14.2% | [4] 24.5% | [5] 20.6% | [7] 16.5% | [8] 40.9% | [13] 24.5% | [14] 10.8% | [15] 12.7% | [16] 21.1% | [18] 13.1% | [19] 40.7%

CC(C)(C)c1nn(-c2ccccc2)c2c1CC1(CN2Cc2ccc3c(c2)OCO3)C(=O)c2ccccc2C1=O
inactive: [1] 115% | [2] 119% | [3] 96.5% | [20] 104% | [5] 89.9% | [6] 98.9% | [7] 106% | [8] 85.2% | [9] 80.3% | [11] 85.8% | [12] 89.2% | [13] 105% | [14] 123% | [15] 115% | [16] 96.6% | [17] 123% | [18] 120% | [19] 101%

O=c1c(/C=C/c2ccco2)nnc(SCCN2CCOCC2)n1/N=C/c1ccc([N+](=O)[O-])cc1
inactive: [1] 106% | [2] 81.6% | [3] 102% | [4] 154% | [5] 99.7% | [6] 106% | [7] 103% | [9] 81.2% | [10] 33.6% | [11] 67% | [12] 94% | [13] 103% | [14] 97.2% | [15] 95% | [16] 82.8% | [17] 108% | [18] 96.9% | [19] 101%
active: [8] -20.4%

COc1cccc(-c2cn3c(ccc4ccccc43)n2)c1
inactive: [1] 22.1% | [2] 20.8% | [3] 40.2% | [4] 88.8% | [5] 40.1% | [6] 32.4% | [8] 26.6% | [9] 48.7% | [10] 31.9% | [11] 31.8% | [12] 45.7% | [13] 52.7% | [14] 61.6% | [15] 45.7% | [16] 41.2% | [17] 16.7% | [18] 21.6% | [19] 15%
active: [7] -3.78%

CCOC(=O)c1c2ncccc2n2c(=O)n(-c3ccc(Cl)cc3)nnc12
inactive: [1] 108% | [2] 68.7% | [3] 103% | [4] 154% | [5] 77.9% | [6] 73.9% | [7] 106% | [8] 72% | [9] 86.8% | [10] 91.4% | [11] 92.8% | [12] 57.1% | [13] 67.7% | [14] 84.6% | [15] 92.2% | [16] 85.6% | [17] 95.2% | [18] 93.9% | [19] 59.8%

COc1ccc2nc(NC(=O)c3cccnc3Nc3cc(OC)c(OC)c(OC)c3)sc2c1
active: [6] 5.14% | [7] -64.4% | [10] -12.6% | [11] -1.38% | [12] -10.3% | [14] -65.5% | [15] -40.4% | [17] -62.5% | [19] 4.41%
inactive: [1] 48% | [2] 36.3% | [3] 18.5% | [5] 58% | [8] 48.6% | [9] 56.7% | [16] 68.6% | [18] 44.5%

O=[N+]([O-])c1c(F)cccc1Nc1cccc(F)c1
inactive: [1] 103% | [2] 103% | [20] 78.3% | [4] 113% | [5] 101% | [6] 101% | [7] 80.8% | [9] 93.8% | [10] 102% | [12] 102% | [13] 97.3% | [14] 95.9% | [15] 114% | [16] 117% | [17] 109% | [18] 102% | [19] 110%

CCN(CC)CCCNc1cccc2c(SCc3ccccc3)ccnc12
active: [20] -9.99% | [8] -26.1% | [9] -24.2% | [10] -27.9% | [11] -39.7% | [16] -40.3%
inactive: [1] 114% | [2] 63.5% | [4] 63.7% | [5] 102% | [6] 58.8% | [7] 75.7% | [12] 89.9% | [13] 107% | [14] 104% | [15] 97.8% | [17] 36.8% | [19] 42%

CCN(CC)c1ccc(CNc2cc(C)nc3ccc(OC)cc23)cc1
inactive: [1] 79.2% | [2] 25.7% | [4] 71.1% | [5] 78.1% | [6] 21.6% | [7] 17% | [8] 23.3% | [12] 81.4% | [13] 96.3% | [14] 71.9% | [15] 84.7% | [17] 51.6% | [19] 33.9%
active: [20] 3.78% | [9] 4.46% | [10] -22.2% | [11] -33.7%

Cc1cc(Nc2nc(-c3cccnc3)nc3ccccc23)n[nH]1
inactive: [1] 38.8% | [3] 58.9% | [20] 60.4% | [4] 59.8% | [5] 38% | [8] 57.3% | [9] 89.5% | [10] 15.5% | [11] 98.8% | [12] 80.6% | [13] 65.9% | [14] 60.8% | [15] 21.9% | [16] 28.9% | [17] 59% | [19] 69.3%
active: [6] 2.35% | [7] -19.7% | [18] 5.1%

CCCCN(CC)CCCCCCCCCCN1CCCc2cc(OC)ccc21
inactive: [1] 92.8% | [2] 34.5% | [20] 24.4% | [4] 87.8% | [5] 76.7% | [7] 75.9% | [12] 87.5% | [13] 78.8% | [14] 101% | [15] 88.9% | [17] 13.6% | [19] 25.9%
active: [6] 6.91% | [8] 7.28% | [9] -19.6% | [10] -31.7% | [11] -18.4%

COc1nc2c(cc1S(=O)(=O)c1ccccc1)CCc1c-2cnn1-c1ccc(Cl)cc1
inactive: [1] 97.2% | [2] 90.4% | [20] 99.3% | [4] 110% | [5] 102% | [6] 90.8% | [7] 82.4% | [8] 84.2% | [9] 86.3% | [10] 80.7% | [11] 93.3% | [12] 104% | [13] 85.5% | [14] 90.4% | [15] 95.5% | [16] 100% | [17] 111% | [18] 82% | [19] 89.9%

O=C1C=CC(Nc2ccccc2[N+](=O)[O-])C1Nc1ccccc1[N+](=O)[O-] (centres undefined)
inactive: [1] 67.9% | [3] 36.9% | [8] 10.5% | [9] 29.4% | [12] 31% | [13] 12.3% | [15] 109% | [16] 86% | [18] 32%
active: [2] -97.1% | [4] -45.3% | [5] -96% | [6] -24.3% | [11] -17.4% | [14] 3.47% | [17] -81.3% | [19] -26.8%

O=c1[nH]c(-c2ccccn2)nc2sc3c(c12)CCCCC3
inactive: [1] 74.4% | [2] 32.8% | [3] 51.2% | [4] 49.5% | [5] 36.2% | [6] 38.5% | [7] 59.4% | [9] 32.1% | [10] 27.3% | [11] 40.2% | [12] 36.1% | [13] 72.1% | [14] 23.6% | [15] 53% | [16] 45.1% | [17] 40.3% | [18] 81.7% | [19] 15.1%
